Assay [1] can be described thus: antimalarial activity against Dd2 strain (AID 2302;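 active = growth inhibition above 50% at the single 2 µM test dose, taken to imply half-maximal potency below 2 µM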;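 note: 0% = DMSO untreated growth and 100% = chloroquine plus artemisinin killed control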). Conditions: P. falciparum Dd2 in RBCs, LDH growth readout, 72 h; at 2 µM; hits give high values.
Assay [2] is described as follows: HepG2 cytotoxicity, primary screen, cytotoxicity control for P. falciparum antimalarial project, cell-based, ATP luminescence (AID 2303;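 active = inhibition above 50%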;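 note: 0% = DMSO wells and 100% = digitonin-killed cells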). To be noted: HepG2 viability, 24-48 h, at 10 µM, hits give high values.
The target in assay [3] is L-lactate dehydrogenase (Plasmodium falciparum (isolate CDC / Honduras)) (UniProt Q27743). Kind of assay: PfLDH activity inhibition – cell lysate, 3D7 strain, counter-screen for P. falciparum growth inhibition project (AID 2304).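 Note: 0% = vehicle and 100% = reference inhibitor.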 To be noted: P. falciparum 3D7 crude extract, LDH APAD/NBT absorbance; at 2 µM; hits give high values. A general note: A counterscreen serves to expose hits that act by an unwanted route or on another target.

A short description of assay [4]: inhibition of 3D7 malaria parasite growth – strain 3D7 (AID 2306).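 Note: 0% = DMSO wells and 100% = chloroquine plus artemisinin control wells.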 Conditions: P. falciparum 3D7 erythrocytic growth, LDH absorbance, 72 h; at 2 µM; hits give high values.
Assay [5] addresses Calcium-dependent protein kinase 1 (Plasmodium falciparum (isolate 3D7)) (UniProt P62344). Kind of assay: PfCDPK1 kinase inhibitors, biochemical, TCAMS library (AID 1159585; cut-off not given, nearly all actives have IC50 up to about 0.98 µM;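 note: inhibitors leave more ATP so luminescence rises with inhibition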). Conditions: recombinant PfCDPK1, Kinase-Glo ATP depletion luminescence. On the technique in general: Kinase-Glo reads ATP consumption through a luciferase reaction.
Assay [6] deals with Plasmodium falciparum protein kinase 6 (PK6, PF3D7_1337100) (UniProt Q8IDW1). Kind of assay: PfPK6 kinase inhibitors, biochemical, TCAMS library (AID 1159586). Conditions: recombinant PfPK6, Kinase-Glo ATP depletion luminescence.
Assay [7] deals with Protein kinase 7 (PK7), Plasmodium falciparum 3D7 (PF3D7_0213400) (UniProt Q7YTF7). Kind of assay: inhibition of Plasmodium PK7 catalytic activity – biochemical, TCAMS antimalarial set, Kinase-Glo luminescence (AID 1159587). Conditions: recombinant PfPK7, Kinase-Glo ATP depletion luminescence.
Assay [8] deals with Calcium-dependent protein kinase 4 (Plasmodium falciparum (isolate 3D7)) (UniProt Q8IBS5). Kind of assay: PfCDPK4 kinase inhibitors, biochemical, TCAMS library (AID 1159588; cut-off not given, nearly all actives have IC50 up to about 0.91 µM). To be noted: recombinant PfCDPK4, Kinase-Glo ATP depletion luminescence.

We go through 20 compounds from PubChem BioAssay.

A number with no mark means an inactive call. For some of these results: Results with a measured potency or affinity are listed apart. Calls of active or inactive are those of the source. Unless noted, the rule behind the calls is not given here.

Plasmodium falciparum protein kinase 6 (PK6, PF3D7_1337100), sequence (Q8IDW1 1-305): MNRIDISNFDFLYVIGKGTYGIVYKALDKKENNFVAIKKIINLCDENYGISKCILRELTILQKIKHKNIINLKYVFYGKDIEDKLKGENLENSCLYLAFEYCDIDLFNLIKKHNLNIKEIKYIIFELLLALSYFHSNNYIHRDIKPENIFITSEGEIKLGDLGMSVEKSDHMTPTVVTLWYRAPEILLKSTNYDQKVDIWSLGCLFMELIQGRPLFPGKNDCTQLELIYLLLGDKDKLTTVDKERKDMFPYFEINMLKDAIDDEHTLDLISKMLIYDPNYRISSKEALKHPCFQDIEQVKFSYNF
Calcium-dependent protein kinase 1 (Plasmodium falciparum (isolate 3D7)), sequence (P62344 whole entry, looked up): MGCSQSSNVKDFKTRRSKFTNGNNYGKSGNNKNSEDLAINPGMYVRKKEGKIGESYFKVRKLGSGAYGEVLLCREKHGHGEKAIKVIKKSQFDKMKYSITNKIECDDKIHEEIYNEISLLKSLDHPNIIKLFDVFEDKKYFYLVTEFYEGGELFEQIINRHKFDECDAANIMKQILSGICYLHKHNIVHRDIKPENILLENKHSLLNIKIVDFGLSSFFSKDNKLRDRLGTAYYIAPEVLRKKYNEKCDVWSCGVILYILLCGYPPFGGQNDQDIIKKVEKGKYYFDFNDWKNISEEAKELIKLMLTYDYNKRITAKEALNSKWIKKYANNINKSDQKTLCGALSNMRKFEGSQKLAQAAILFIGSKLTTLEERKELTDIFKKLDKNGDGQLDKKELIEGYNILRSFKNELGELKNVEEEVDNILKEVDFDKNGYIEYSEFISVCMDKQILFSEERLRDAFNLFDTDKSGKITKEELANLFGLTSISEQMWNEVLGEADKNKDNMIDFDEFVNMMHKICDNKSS
Protein kinase 7 (PK7), Plasmodium falciparum 3D7 (PF3D7_0213400), sequence (Q7YTF7 1-343): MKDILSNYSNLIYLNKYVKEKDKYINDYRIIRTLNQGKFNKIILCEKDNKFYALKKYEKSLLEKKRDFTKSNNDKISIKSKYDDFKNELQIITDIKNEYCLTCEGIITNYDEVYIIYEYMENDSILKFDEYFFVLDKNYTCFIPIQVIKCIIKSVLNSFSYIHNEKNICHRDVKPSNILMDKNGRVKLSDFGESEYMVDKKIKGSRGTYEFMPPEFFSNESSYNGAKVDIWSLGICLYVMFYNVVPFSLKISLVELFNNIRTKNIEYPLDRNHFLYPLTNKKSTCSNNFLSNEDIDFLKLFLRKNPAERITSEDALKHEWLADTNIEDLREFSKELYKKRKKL
Calcium-dependent protein kinase 4 (Plasmodium falciparum (isolate 3D7)), sequence (Q8IBS5 whole entry, looked up): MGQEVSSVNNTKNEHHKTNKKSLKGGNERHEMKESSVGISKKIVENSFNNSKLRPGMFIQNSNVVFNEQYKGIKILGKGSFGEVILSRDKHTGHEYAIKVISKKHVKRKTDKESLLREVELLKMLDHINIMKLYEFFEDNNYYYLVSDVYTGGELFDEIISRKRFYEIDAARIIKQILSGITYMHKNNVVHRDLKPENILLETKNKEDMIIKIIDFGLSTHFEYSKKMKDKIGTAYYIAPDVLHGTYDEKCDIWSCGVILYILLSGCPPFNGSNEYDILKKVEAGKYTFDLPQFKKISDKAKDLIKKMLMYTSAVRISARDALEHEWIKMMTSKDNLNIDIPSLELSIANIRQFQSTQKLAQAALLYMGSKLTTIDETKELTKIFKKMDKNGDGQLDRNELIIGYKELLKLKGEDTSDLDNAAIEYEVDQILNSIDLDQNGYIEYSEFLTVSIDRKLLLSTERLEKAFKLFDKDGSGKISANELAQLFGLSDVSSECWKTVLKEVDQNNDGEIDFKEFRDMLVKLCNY
L-lactate dehydrogenase (Plasmodium falciparum (isolate CDC / Honduras)), sequence (Q27743 whole entry, looked up): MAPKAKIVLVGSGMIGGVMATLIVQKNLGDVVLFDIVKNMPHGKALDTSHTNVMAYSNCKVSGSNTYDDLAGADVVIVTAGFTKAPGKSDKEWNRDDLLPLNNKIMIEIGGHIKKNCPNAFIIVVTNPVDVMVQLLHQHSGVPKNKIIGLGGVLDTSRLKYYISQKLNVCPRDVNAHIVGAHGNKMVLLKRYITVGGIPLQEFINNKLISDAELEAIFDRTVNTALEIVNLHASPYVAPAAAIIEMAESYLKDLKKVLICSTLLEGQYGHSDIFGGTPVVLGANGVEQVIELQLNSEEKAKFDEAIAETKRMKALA

Usually inhibition stands for the relative decrease from the control value, in per cent. Regarding `CC(C)c1ccc(NC(=O)NCCCC2CCCN(CCCCCNC(=O)/C=C/c3ccc(Cl)c(Cl)c3)C2)cc1` (stereo not given), the growth inhibition in assay [1] is 42%; in assay [4] it was 90% (active). Also, the inhibition is 25% in assay [2] and -2% in assay [3]. For the same compound, the result in assay [5], in assay [6], in assay [7] and in assay [8] was inactive.

For the compound `COc1ccccc1CCN(C)CCN1CCC(NC(=O)c2ccc(-c3ccc(C(F)(F)F)cc3)cc2)CC1`, the growth inhibition in assay [1] was 15%; in assay [4], 92% (active). Besides, the inhibition is 46% in assay [2] and -2% in assay [3]. Besides, the result in assay [5], in assay [6], in assay [7] and in assay [8] was inactive.

Consider `Cc1cccc(CN2CCN(c3ncc(C(=O)NC4CC4)cc3Cl)CC2)c1`, for which the growth inhibition was 73% (active) in assay [1] and 84% (active) in assay [4]. Also, the inhibition in assay [2] was 2%; in assay [3] it was -4%. Further, the outcome in assay [5], in assay [6], in assay [7] and in assay [8] was inactive.

On to `CCNc1cc(C(=O)N[C@@H](Cc2cccc(F)c2)[C@H](O)CNC(C)CCCC(C)C)cc(N2CCCCS2(=O)=O)c1` (stereo not given in full), for which the growth inhibition in assay [1] was 97% (active); in assay [4], 98% (active). Moreover, the inhibition in assay [2] is -3%; in assay [3], -4%. Also, the outcome in assay [5], in assay [6], in assay [7] and in assay [8] was inactive.

Turning to `COc1ccc(Oc2cnc(N)nc2N)c(C(C)C)c1`, the values for the growth inhibition in assay [1] and in assay [4] were -2% and 97% (active), respectively. Also, the inhibition was 58% (active) in assay [2] and 4% in assay [3]. The result in assay [5], in assay [6], in assay [7] and in assay [8] was inactive.

With `COc1ccc(CN2CCC(CNC(C)c3cccc4ccccc34)CC2)cc1` (stereo not given), the growth inhibition is 26% in assay [1] and 102% (active) in assay [4]. Moreover, the inhibition in assay [2] was 58% (active); in assay [3], -2%. The result in assay [5], in assay [6], in assay [7] and in assay [8] was inactive.

Turning to `CCCCN1CCN(c2cc(NS(=O)(=O)c3ccc(C(=O)Nc4ccc(C(F)(F)F)cc4)cc3)ccc2OC)CC1`, the growth inhibition in assay [1] is 20%; in assay [4] it was 99% (active). In addition, the inhibition in assay [2] is 17%; in assay [3] it was -3%. For the same compound, the result in assay [5], in assay [6], in assay [7] and in assay [8] was inactive.

As to `CC(C)(C)c1ccc(CNC(=O)c2ccc(CNC3CCC(N)CC3)s2)cc1` (stereo not given), the growth inhibition in assay [1] is 10%; in assay [4], 100% (active). For the same compound, the figures for the inhibition in assay [2] and in assay [3] were 41% and 4%, respectively. Further, the outcome in assay [5], in assay [6], in assay [7] and in assay [8] was inactive.

Take `CC1(C)N=C(N)N=C(N)N1OCCCc1cc(Cl)c(Cl)cc1Cl`: the growth inhibition is 96% (active) in assay [1] and 95% (active) in assay [4]. Besides, the results for the inhibition in assay [2] and in assay [3] were 55% (active) and 2%, respectively. The result in assay [5], in assay [6], in assay [7] and in assay [8] was inactive.

Consider `O=C(/C=C/c1ccc(Cl)c(Cl)c1)NCCCCCCN1CCN(C(=O)Nc2ccc(C(F)(F)F)cc2)CC1`, for which the growth inhibition is 44% in assay [1] and 100% (active) in assay [4]. For the same compound, the inhibition is 42% in assay [2] and -1% in assay [3]. Besides, the outcome in assay [5], in assay [6], in assay [7] and in assay [8] was inactive.

`Cc1cc(N2CC=CCC2)nc(/N=C(\N)Nc2ccc(Cl)cc2)n1`: the growth inhibition was 78% (active) in assay [1] and 100% (active) in assay [4]. Further, the inhibition in assay [2] is -2%; in assay [3], -8%. The outcome in assay [5], in assay [6], in assay [7] and in assay [8] was inactive.

Regarding `O=C(NCCCCCN1CCC(c2c[nH]c3ccccc23)CC1)Nc1ccc(I)c(Cl)c1`, the growth inhibition in assay [1] is 5%; in assay [4], 99% (active). Also, the inhibition is 88% (active) in assay [2] and 3% in assay [3]. In addition, the outcome in assay [5], in assay [6], in assay [7] and in assay [8] was inactive.

For `O=C(Nc1cccc(CN2CCCN(Cc3ccccc3)CC2)c1)c1ccc(-c2ccccc2)cc1`, the growth inhibition in assay [1] was 8%; in assay [4] it was 85% (active). For the same compound, the inhibition is 45% in assay [2] and -1% in assay [3]. The outcome in assay [5], in assay [6], in assay [7] and in assay [8] was inactive.

For `CCCn1c(SCC(=O)Nc2cc(C(F)(F)F)ccc2Cl)n[nH]c1=O`, the values for the growth inhibition in assay [1] and in assay [4] were 94% (active) and 96% (active), respectively. Further, the inhibition in assay [2] was -6%; in assay [3] it was -2%. For the same compound, the result in assay [5], in assay [6], in assay [7] and in assay [8] was inactive.

As to `CCCNCc1ccc(-c2ccc(CNC3Cc4ccccc4C3)cc2)nc1`, the growth inhibition in assay [1] was 32%; in assay [4], 97% (active). In addition, the inhibition in assay [2] is 23%; in assay [3] it was 1%. For the same compound, the outcome in assay [5], in assay [6], in assay [7] and in assay [8] was inactive.

On to `CC(C)C(=O)NC(c1ccc(Cl)cc1)c1ccc2cccnc2c1O` (stereo not given), for which the results for the growth inhibition in assay [1] and in assay [4] were 70% (active) and 91% (active), respectively. Moreover, the inhibition was 53% (active) in assay [2] and 3% in assay [3]. Also, the result in assay [5], in assay [6], in assay [7] and in assay [8] was inactive.

`N#Cc1cc(C(=O)c2cc(Br)ccc2O)cn(-c2cc(Cl)cc(Cl)c2)c1=O`: the results for the growth inhibition in assay [1] and in assay [4] were 35% and 98% (active), respectively. The inhibition was 42% in assay [2] and -5% in assay [3]. For the same compound, the result in assay [5], in assay [6], in assay [7] and in assay [8] was inactive.

Turning to `CCNC(=O)c1ccc(-n2nc(C)cc2-c2ccccc2)cc1`, the growth inhibition in assay [1] was 54% (active); in assay [4], 89% (active). The values for the inhibition in assay [2] and in assay [3] were 11% and 2%, respectively. In addition, the outcome in assay [5], in assay [6], in assay [7] and in assay [8] was inactive.

With `CN(C)Cc1cc2c(O)c(Cc3ccccc3)ccc2o1`, the growth inhibition in assay [1] was 69% (active); in assay [4], 85% (active). For the same compound, the inhibition in assay [2] was 3%; in assay [3] it was -8%. Moreover, the result in assay [5], in assay [6], in assay [7] and in assay [8] was inactive.

Consider `Cc1ccc(C)c(Cn2ccc3nc(N)nc(N)c32)c1`, for which the growth inhibition in assay [1] was 3%; in assay [4], 97% (active). Besides, the inhibition in assay [2] was 65% (active); in assay [3], -1%. Moreover, the result in assay [5], in assay [6], in assay [7] and in assay [8] was inactive.
